# Test results reported in article PMC7862700, “An all-to-all approach to the identification of sequence-specific readers for epigenetic DNA modifications on cytosine”.
# Assays:
# Assay in all cases: DAPPL (digital affinity profiling via proximity ligation, sequencing); 10 mM Tris-HCl pH 7.5, 50 mM NaCl, 1 mM DTT, 4% glycerol, room temperature, 30 min; GST-TFs on glutathione beads, 16-mer random dsDNA library, 0.1% formaldehyde crosslink after washing; high values mean tight binding
# [1] = biological target: T1, FEV (Homo sapiens, UniProt Q99581 1-238); details: protein: recombinant; tags: N-terminal GST; dsDNA, one strand shown
# T1 sequence: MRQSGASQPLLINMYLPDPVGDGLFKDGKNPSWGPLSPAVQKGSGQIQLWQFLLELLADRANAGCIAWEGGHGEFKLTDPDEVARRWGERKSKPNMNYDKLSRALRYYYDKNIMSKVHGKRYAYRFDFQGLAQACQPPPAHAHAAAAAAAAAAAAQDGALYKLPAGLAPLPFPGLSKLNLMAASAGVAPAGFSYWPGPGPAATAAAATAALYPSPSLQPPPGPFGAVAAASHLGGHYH
# Summary of the method: (§1)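 Beads coated with glutathione captured GST-fused human transcription factors that had been expressed in yeast, and the factors were then given DNA barcodes and pooled with a tag-only sample. The pools were incubated with 200 nmole of a random double-stranded 16-mer DNA library in Tris/NaCl/DTT/glycerol buffer for 30 min at room temperature, washed, crosslinked with 0.1% formaldehyde and proximity-ligated with BsaI/T4 ligase at 37 °C for 1 h. PCR amplification and Illumina NextSeq500 sequencing came last. Binding signal is each hexamer's read frequency for a factor divided by its frequency for the tag-only sample.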
# [2] = biological target: ETV5 (Homo sapiens, UniProt P41161 1-510); details: protein: recombinant; tags: N-terminal GST; dsDNA, one strand shown
# Summary of the method: as §1
# [3] = biological target: HSF1 (Homo sapiens, UniProt Q00613 1-529); details: protein: recombinant; tags: N-terminal GST; chain copies: 3; dsDNA, one strand shown
# Summary of the method: as §1
# [4] = biological target: T2, SPIC (Homo sapiens, UniProt Q8N5J4 1-248); details: protein: recombinant; tags: N-terminal GST; dsDNA, one strand shown
# T2 sequence: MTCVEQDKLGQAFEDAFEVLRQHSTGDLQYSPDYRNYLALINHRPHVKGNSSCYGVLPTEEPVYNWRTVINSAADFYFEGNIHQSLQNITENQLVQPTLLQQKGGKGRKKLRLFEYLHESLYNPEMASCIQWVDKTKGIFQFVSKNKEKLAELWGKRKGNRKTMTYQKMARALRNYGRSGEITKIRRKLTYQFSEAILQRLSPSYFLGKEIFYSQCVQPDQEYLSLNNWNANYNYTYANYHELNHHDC
# Summary of the method: as §1
# [5] = biological target: ELF4 (Homo sapiens, UniProt Q99607 1-663); details: protein: recombinant; tags: N-terminal GST; dsDNA, one strand shown
# Summary of the method: as §1
# [6] = biological target: T3, ELK4 (Homo sapiens, UniProt P28324-2 1-405); details: protein: recombinant; tags: N-terminal GST; dsDNA, one strand shown
# T3 sequence: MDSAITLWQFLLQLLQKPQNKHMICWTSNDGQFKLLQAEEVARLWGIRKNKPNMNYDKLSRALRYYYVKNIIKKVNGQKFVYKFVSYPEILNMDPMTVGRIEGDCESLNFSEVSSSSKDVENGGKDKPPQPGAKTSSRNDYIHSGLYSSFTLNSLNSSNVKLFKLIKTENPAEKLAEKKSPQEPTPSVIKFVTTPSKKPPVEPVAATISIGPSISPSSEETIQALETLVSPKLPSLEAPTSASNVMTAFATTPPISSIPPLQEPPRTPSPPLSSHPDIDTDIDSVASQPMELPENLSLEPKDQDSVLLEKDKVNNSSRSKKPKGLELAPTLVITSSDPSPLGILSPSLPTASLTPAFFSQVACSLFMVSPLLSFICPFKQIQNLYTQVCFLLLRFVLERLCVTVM
# Summary of the method: as §1
# [7] = biological target: T4, ETV2 (Homo sapiens, UniProt O00321 1-342); details: protein: recombinant; tags: N-terminal GST; dsDNA, one strand shown
# T4 sequence: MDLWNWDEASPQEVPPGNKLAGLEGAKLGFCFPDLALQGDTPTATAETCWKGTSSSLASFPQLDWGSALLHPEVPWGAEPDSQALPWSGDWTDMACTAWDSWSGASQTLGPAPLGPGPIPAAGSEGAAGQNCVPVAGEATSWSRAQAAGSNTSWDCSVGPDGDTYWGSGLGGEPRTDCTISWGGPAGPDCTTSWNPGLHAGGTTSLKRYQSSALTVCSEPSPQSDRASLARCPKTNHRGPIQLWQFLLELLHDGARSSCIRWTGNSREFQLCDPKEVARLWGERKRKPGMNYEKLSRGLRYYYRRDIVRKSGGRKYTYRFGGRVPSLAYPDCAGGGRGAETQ
# Summary of the method: as §1
# [8] = biological target: T5, ELF3 (Homo sapiens, UniProt P78545 1-371); details: protein: recombinant; tags: N-terminal GST; dsDNA, one strand shown
# T5 sequence: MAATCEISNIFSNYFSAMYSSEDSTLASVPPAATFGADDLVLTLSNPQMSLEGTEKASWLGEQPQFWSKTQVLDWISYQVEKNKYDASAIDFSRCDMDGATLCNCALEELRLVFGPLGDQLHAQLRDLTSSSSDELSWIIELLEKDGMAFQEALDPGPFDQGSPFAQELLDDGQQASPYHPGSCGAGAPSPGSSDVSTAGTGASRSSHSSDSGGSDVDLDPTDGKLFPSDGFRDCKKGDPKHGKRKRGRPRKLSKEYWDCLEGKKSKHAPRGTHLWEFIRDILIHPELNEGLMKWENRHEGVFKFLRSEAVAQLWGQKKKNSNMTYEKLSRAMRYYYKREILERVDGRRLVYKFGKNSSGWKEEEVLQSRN
# Summary of the method: as §1
# [9] = biological target: CRX (Homo sapiens, UniProt O43186 1-299); details: protein: recombinant; tags: N-terminal GST; dsDNA, one strand shown
# Summary of the method: as §1
# [10] = biological target: ETV1 (Homo sapiens, UniProt P50549 1-477); details: protein: recombinant; tags: N-terminal GST; dsDNA, one strand shown
# Summary of the method: as §1
# [11] = biological target: T6, ERF (Homo sapiens, UniProt P50548 1-548); details: protein: recombinant; tags: N-terminal GST; dsDNA, one strand shown
# T6 sequence: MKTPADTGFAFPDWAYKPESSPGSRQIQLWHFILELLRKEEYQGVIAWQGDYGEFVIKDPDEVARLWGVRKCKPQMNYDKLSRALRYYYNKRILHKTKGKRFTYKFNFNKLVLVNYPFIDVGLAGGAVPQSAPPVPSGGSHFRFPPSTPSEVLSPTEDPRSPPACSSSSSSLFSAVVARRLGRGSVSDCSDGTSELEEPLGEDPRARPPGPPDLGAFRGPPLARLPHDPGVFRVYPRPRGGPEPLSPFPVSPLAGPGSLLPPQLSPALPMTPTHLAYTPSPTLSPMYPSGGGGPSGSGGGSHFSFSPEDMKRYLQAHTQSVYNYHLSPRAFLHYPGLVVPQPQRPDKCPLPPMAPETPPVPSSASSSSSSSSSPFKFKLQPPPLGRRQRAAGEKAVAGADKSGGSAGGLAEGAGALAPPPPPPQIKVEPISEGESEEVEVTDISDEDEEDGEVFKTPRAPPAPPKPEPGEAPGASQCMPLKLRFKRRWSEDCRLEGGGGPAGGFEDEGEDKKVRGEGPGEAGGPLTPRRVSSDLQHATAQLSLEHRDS
# Summary of the method: as §1
# [12] = biological target: T7, ETV3L (Homo sapiens, UniProt Q6ZN32 1-361); details: protein: recombinant; tags: N-terminal GST; dsDNA, one strand shown
# T7 sequence: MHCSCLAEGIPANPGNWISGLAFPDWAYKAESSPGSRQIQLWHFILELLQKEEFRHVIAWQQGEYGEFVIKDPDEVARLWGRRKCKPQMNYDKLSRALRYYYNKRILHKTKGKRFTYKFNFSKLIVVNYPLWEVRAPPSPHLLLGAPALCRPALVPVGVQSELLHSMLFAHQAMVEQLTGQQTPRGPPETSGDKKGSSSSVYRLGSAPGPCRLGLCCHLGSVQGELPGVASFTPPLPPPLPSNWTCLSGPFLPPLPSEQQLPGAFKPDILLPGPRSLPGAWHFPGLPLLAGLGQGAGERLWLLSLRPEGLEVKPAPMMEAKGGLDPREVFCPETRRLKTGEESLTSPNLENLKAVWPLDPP
# Summary of the method: as §1
# [13] = biological target: T8, ETS2 (Homo sapiens, UniProt P15036 1-469); details: protein: recombinant; tags: N-terminal GST; dsDNA, one strand shown
# T8 sequence: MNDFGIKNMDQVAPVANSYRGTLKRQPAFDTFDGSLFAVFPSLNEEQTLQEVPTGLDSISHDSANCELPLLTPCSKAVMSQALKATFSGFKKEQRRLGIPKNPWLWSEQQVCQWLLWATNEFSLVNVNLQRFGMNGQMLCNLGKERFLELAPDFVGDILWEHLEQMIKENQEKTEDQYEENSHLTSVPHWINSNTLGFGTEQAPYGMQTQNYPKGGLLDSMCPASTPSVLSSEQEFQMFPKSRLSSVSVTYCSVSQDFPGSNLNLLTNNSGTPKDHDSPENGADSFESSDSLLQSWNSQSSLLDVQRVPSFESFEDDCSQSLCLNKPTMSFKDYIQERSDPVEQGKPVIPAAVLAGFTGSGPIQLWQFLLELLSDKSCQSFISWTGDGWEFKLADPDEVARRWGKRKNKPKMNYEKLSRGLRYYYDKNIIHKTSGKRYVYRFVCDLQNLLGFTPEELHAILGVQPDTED
# Summary of the method: as §1
# [14] = biological target: T9, SPDEF (Homo sapiens, UniProt O95238 1-335); details: protein: recombinant; tags: N-terminal GST; dsDNA, one strand shown
# T9 sequence: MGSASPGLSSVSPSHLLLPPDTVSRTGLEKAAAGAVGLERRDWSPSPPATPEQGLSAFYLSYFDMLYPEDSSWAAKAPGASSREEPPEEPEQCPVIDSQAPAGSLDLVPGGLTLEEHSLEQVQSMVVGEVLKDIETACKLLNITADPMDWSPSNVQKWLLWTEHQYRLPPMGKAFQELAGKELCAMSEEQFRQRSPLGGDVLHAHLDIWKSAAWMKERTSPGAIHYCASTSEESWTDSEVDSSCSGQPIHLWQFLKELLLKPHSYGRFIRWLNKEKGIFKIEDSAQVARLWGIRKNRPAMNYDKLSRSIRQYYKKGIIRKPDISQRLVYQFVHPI
# Summary of the method: as §1
# [15] = biological target: T10, ETV7 (Homo sapiens, UniProt Q9Y603 1-341); details: protein: recombinant; tags: N-terminal GST; dsDNA, one strand shown
# T10 sequence: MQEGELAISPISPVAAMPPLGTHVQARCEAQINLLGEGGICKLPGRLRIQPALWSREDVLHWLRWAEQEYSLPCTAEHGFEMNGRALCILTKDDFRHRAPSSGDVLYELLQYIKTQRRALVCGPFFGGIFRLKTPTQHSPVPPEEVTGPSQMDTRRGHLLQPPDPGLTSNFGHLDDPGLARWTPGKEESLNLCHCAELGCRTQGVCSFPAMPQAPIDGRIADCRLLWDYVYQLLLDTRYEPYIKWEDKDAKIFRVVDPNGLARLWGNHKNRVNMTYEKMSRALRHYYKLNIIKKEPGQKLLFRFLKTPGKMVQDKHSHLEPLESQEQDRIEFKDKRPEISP
# Summary of the method: as §1
# [16] = biological target: T11, ELF5 (Homo sapiens, UniProt Q9UKW6-2 1-255); details: protein: recombinant; tags: N-terminal GST; dsDNA, one strand shown
# T11 sequence: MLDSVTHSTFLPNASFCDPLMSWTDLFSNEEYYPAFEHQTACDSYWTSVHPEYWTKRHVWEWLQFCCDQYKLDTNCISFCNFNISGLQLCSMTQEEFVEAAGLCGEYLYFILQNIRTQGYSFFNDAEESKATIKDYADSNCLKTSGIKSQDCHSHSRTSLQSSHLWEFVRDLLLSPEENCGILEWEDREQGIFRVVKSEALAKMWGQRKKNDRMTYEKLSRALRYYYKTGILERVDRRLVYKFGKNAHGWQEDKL
# Summary of the method: as §1
# [17] = biological target: T12, ETV3 (Homo sapiens, UniProt P41162-2 1-143); details: protein: recombinant; tags: N-terminal GST; dsDNA, one strand shown
# T12 sequence: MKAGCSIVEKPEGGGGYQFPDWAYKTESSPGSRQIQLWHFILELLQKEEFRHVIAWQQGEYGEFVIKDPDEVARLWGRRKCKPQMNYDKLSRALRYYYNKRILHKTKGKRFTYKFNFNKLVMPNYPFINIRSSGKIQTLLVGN
# Summary of the method: as §1
# [18] = biological target: ETV6 (Homo sapiens, UniProt P41212 1-452); details: protein: recombinant; tags: N-terminal GST; dsDNA, one strand shown
# Summary of the method: as §1
# Chain of ETV6 (P41212 whole entry): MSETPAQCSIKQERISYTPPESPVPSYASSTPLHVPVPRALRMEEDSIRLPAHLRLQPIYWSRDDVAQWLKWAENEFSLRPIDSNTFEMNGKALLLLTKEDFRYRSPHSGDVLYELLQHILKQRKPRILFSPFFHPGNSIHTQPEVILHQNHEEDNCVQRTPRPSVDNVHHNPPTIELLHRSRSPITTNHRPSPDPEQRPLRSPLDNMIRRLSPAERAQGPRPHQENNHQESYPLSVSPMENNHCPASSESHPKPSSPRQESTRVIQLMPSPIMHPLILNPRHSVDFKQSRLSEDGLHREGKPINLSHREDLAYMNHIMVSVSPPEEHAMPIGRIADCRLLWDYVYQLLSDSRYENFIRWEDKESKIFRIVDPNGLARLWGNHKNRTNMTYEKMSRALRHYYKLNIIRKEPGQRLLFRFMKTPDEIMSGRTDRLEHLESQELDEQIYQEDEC
# Chain of ELF4 (Q99607 whole entry): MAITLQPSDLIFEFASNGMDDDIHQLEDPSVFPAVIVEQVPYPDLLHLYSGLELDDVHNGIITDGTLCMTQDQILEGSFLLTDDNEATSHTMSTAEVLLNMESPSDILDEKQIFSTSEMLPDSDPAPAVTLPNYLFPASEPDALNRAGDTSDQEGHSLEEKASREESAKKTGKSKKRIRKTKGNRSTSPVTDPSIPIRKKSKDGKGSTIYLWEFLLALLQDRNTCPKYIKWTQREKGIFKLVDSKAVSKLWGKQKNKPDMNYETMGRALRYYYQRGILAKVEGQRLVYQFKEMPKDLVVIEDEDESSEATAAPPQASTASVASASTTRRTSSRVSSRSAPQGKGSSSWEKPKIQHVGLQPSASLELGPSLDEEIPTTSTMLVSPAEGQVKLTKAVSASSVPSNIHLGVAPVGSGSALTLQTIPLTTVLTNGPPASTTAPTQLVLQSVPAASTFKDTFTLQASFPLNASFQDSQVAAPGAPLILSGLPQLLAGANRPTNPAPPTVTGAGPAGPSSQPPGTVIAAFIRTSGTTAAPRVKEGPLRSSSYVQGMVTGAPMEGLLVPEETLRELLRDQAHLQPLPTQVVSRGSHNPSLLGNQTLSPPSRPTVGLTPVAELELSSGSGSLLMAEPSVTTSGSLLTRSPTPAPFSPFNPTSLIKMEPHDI
# Chain of HSF1 (Q00613 whole entry): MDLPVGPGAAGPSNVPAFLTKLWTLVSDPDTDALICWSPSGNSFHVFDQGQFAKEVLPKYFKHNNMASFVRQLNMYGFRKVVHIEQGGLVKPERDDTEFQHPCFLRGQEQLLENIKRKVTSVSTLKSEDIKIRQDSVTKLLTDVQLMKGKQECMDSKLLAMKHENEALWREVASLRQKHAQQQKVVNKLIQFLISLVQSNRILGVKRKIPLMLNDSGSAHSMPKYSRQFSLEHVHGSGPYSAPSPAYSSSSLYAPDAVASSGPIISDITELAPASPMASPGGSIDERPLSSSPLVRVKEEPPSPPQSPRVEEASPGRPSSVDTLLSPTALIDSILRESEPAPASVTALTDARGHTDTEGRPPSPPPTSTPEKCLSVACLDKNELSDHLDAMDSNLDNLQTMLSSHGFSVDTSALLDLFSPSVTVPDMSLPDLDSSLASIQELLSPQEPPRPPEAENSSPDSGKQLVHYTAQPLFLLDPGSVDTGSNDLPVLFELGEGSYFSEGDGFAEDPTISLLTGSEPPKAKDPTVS
# Chain of ETV5 (P41161 whole entry): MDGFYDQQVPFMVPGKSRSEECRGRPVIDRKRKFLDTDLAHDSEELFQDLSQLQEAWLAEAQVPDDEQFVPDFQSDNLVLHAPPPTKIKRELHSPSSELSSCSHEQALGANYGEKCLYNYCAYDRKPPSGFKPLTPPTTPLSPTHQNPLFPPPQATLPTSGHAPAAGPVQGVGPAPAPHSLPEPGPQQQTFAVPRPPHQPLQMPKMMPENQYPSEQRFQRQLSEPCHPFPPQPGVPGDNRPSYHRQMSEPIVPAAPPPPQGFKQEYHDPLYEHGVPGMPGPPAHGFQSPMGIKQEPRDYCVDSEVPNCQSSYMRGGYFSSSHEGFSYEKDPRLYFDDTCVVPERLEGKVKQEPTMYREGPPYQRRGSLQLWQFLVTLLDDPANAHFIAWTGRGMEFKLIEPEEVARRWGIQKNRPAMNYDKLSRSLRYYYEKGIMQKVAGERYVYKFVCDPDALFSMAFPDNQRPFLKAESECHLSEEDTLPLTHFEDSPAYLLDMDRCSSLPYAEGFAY
# Chain of CRX (O43186 whole entry): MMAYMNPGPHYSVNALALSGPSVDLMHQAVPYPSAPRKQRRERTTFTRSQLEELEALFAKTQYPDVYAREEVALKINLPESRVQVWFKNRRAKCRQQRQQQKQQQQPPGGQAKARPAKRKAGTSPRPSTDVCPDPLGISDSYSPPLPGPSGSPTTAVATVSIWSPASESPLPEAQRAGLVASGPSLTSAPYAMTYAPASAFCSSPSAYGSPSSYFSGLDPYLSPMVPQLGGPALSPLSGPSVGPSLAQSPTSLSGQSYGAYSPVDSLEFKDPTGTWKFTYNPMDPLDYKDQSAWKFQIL
# Chain of ETV1 (P50549 whole entry): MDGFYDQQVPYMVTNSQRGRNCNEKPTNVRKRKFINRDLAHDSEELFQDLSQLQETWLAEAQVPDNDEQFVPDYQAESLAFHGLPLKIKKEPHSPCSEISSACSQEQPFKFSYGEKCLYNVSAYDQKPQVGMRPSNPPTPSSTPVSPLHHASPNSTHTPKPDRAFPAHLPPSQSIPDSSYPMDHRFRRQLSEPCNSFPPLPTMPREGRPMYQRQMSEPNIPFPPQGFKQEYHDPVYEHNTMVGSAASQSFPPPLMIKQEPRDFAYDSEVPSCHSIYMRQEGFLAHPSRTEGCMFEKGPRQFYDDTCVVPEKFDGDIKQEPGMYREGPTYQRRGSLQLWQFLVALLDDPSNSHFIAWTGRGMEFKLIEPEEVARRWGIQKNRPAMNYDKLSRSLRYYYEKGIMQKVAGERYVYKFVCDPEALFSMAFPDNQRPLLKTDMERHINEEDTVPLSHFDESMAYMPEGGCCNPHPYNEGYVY
sequence,measurement,setting,value
AAGCTA,binding signal,[1],"1.13 fold enrichment (6-mer frequency, TF over GST control)"
same,binding signal,[2],"1.17 fold enrichment (6-mer frequency, TF over GST control)"
same,binding signal,[3],"1.29 fold enrichment (6-mer frequency, TF over GST control)"
same,binding signal,[4],"1.13 fold enrichment (6-mer frequency, TF over GST control)"
same,binding signal,[5],"1.2 fold enrichment (6-mer frequency, TF over GST control)"
same,binding signal,[6],"1.17 fold enrichment (6-mer frequency, TF over GST control)"
same,binding signal,[7],"1.12 fold enrichment (6-mer frequency, TF over GST control)"
same,binding signal,[8],"1.2 fold enrichment (6-mer frequency, TF over GST control)"
same,binding signal,[9],"1.58 fold enrichment (6-mer frequency, TF over GST control)"
same,binding signal,[10],"1.17 fold enrichment (6-mer frequency, TF over GST control)"
same,binding signal,[11],"1.18 fold enrichment (6-mer frequency, TF over GST control)"
same,binding signal,[12],"1.2 fold enrichment (6-mer frequency, TF over GST control)"
same,binding signal,[13],"1.14 fold enrichment (6-mer frequency, TF over GST control)"
same,binding signal,[14],"1.16 fold enrichment (6-mer frequency, TF over GST control)"
same,binding signal,[15],"1.2 fold enrichment (6-mer frequency, TF over GST control)"
same,binding signal,[16],"1.11 fold enrichment (6-mer frequency, TF over GST control)"
same,binding signal,[17],"1.2 fold enrichment (6-mer frequency, TF over GST control)"
same,binding signal,[18],"1.1 fold enrichment (6-mer frequency, TF over GST control)"
